From PubChem BioAssay AID1209 (Sanford-Burnham Center for Chemical Genomics, 2008) come the findings set out here.

Screen size: about 190,000 compounds; about 810 (0.43%) were called active. The sample holds actives, similar compounds and a random draw of the others, so the mix is not that of the screen. A number with no mark means an inactive call. Rule as the data show it: active = inhibition above about 50%; inactive = the rest.

Chain of Mannose-6-phosphate isomerase (Homo sapiens) (P34949 whole entry, looked up): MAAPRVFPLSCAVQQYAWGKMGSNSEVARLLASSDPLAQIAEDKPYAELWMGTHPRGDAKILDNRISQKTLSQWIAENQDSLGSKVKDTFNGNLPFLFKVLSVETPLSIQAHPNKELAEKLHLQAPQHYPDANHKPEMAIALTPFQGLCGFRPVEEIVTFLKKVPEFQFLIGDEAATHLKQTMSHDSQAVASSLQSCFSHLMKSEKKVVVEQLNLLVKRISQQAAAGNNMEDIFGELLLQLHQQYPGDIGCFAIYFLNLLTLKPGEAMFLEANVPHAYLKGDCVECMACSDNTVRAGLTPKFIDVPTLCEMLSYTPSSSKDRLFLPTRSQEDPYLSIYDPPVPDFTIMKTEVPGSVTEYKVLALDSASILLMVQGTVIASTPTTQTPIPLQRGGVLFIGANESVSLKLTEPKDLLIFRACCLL

This experiment addresses Mannose-6-phosphate isomerase (Homo sapiens) (UniProt P34949). The experiment is described as follows: inhibitors of human PMI, primary screen, biochemical, fluorescence intensity, coupled assay (AID 1209).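 Also: plate controls were DMSO vehicle for no effect and wells lacking substrate for full effect.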 As to conditions: purified PMI enzyme, at 20 µM, active compounds read high.
Turning to `O=C(NCC(c1ccco1)N1CCN(c2ccccc2F)CC1)OCc1ccccc1` (stereo not given), the inhibition (in general, the relative decrease from the control value, in per cent) is 18%.
Turning to `CCOC(=O)c1cnc(SCC(=O)NCc2cccs2)nc1N`, the inhibition was -5.5%.
The value for `CC1(O)C(=O)c2ccccc2N(c2ccccc2)C1=O` (stereo not given) was -6.5%; that for `CCn1c(SCC(=O)N/N=C/c2ccc(OC)c(OC)c2)nc2ccccc21` was 8.4%.
Consider `Cc1nn(C(C)CC(=O)O)c(C)c1Br` (stereo not given), for which the inhibition is -0.1%.
The value for `COC(=O)c1c(NC(=S)Nc2cc(OC)c(Cl)cc2OC)sc2c1CCCCC2` was 25.1%.
Next, `COc1ccc(S(=O)(=O)N2CCOCC2)cc1NC(=O)CN1CCCCCC1`: -4.3%; `O=c1[nH]c2ccccc2c(O)c1O`: 71.8% (active).
Next, `O=C(O)c1csc(Cc2ccccc2)n1`: -2.4%.
Take `O=C(COC(=O)c1ccc(Cl)nc1)c1ccc2c(c1)OCCO2`: the inhibition was -10.6%.
The value for `CN(C)S(=O)(=O)N1CCC(CO)(Cc2cccc(C(F)(F)F)c2)CC1` was 3%; that for `COCc1cc(CN2CCN(C)CC2)c(O)c2ncccc12` was 36.7%.
The value for `Cc1ccccc1N=Cc1cccc(O)c1O` was 74.1% (active); that for `O=C(CSc1nc2[nH]ncc2c(=O)n1-c1ccccc1)NCc1cccs1` was -10.6%.
The value for `COc1ccccc1-n1cnnc1SCC(=O)Nc1cccc(S(=O)(=O)N2CCCCC2)c1` was 7.9%; that for `O=C(O)/C=C/C(=O)Nc1ccccc1C(=O)OCC(=O)c1ccc2c(c1)OCCO2` was 108% (active).
`CCCCn1c(=S)[nH]c2ccc(N3CCOCC3)cc2c1=O`: the inhibition was -8.1%.
Next, `Cc1ccc(S(=O)(=O)/N=C(/c2ccc(F)cc2)N2CCCC2)cc1`: 7.2%; `CCN(CC)CCNC(=O)Cn1c(C)cc2ccccc2c1=O`: -2.3%.
The value for `COc1ccccc1NC(=O)Cn1cnc2c(oc3ccccc32)c1=O` was 4.7%.
The value for `C=CCn1c(=S)[nH]c2ccccc2c1=O` was 1.8%.
In the case of `OCCNCc1cc(Br)ccc1OCc1ccc(Cl)cc1`, the inhibition is 10.8%.
The value for `O=C1CSc2ccc(C(=O)Nc3cccc(S(=O)(=O)Nc4ccc(Br)cc4)c3)cc2N1` was 62.8% (active).
Next, `Cc1nc2ccccc2n1CC(=O)OCC(=O)NCc1ccccc1`: -3%.
The value for `O=C(CCC1CCCCC1)NCCN1C2=NC[C@H](Cc3ccc(O)cc3)N2C[C@H]1Cc1ccc(O)cc1` was 5%; that for `CCOc1cc(CNc2ncn[nH]2)ccc1OCC(=O)NC(C)(C)C` was 7%; that for `O=C(CCCOc1ccccc1)N1CCN(c2ccccn2)CC1` was 0.9%.
In the case of `Cc1conc1NC(c1cccs1)c1ccc2cccnc2c1O` (stereo not given), the inhibition was 13%.
In the case of `O=C(CSc1nc2ccccc2c(=O)n1CCCN1CCOCC1)N1CCN(c2ccccc2)CC1`, the inhibition was -4.4%.
For `N#CC1=C2SCN(Cc3ccccc3)CN2C(=O)CC1c1cccs1` (stereo not given), the inhibition was 40.2%.
Regarding `Cc1cc(C)c(NC(=O)COC(=O)c2cccc3c2C(=O)c2ccccc2C3=O)c(C)c1`, the inhibition is 5.1%.
The value for `Cc1ccc(S(=O)(=O)NCC(=O)N(c2ccccc2)C(C(=O)NCc2ccccc2)c2ccco2)cc1` (stereo not given) was 57.1% (active); that for `Nc1c(NC2CCCCC2)c2ccccc2oc1=O` was 9.2%.
For the molecule `C(=Nc1cccc2c(N=Cc3ccco3)cccc12)c1ccco1`, the inhibition was 82.9% (active).
Next, `O=C(O)CCC(=O)Nc1ccc(Cc2ccc(NC(=O)CCC(=O)O)c(O)c2)cc1O`: -9.3%; `CCOc1ccc(NC(=S)Nc2cccnc2)cc1`: 27.8%; `O=C(N/N=C/c1coc2ccccc2c1=O)c1ccccc1Br`: -7.2%.
The value for `CN=c1scc(C)n1/N=C/c1ccc(O)cc1` was 12.4%.
On to `Cc1cccc(C)c1OCc1nnc(NC(=O)CSc2ccc(Cl)cc2)s1`, for which the inhibition is 9.2%.
The value for `CCCCNc1nc(NC)nc(Cl)c1SC` was 0.4%.
For `O=c1/c(=C/c2ccccn2)sc2nc3ccccc3n12`, the inhibition is -21.7%.
The value for `O=S(=O)(NCCN1CCOCC1)c1ccc(Cl)s1` was -5.3%; that for `C[n+]1ccccc1C1CCCC/C1=N\NC(N)=S` (stereo not given) was 64.5% (active); that for `O=C(Nc1nc2ccc(S(=O)(=O)N3CCCC3)cc2s1)C1CCCCC1` was 7.3%.
Next, `Cc1ccc(C(=O)c2c(NC(=O)c3ccccc3)sc(C)c2C)cc1`: 59.8% (active).
The value for `COC(=O)C(C(C)=O)C1=C/C(=N\S(=O)(=O)c2ccc(C)cc2)c2ccccc2C1=O` (stereo not given) was 22.1%; that for `COc1ccc(N=Nc2cnc(C)nc2-c2ccccc2)cc1` was 3.6%; that for `CCCCOc1ccc(/C=C/C(=O)NC2=Nc3ccccc3NC(C)=C2C(=O)OCC)cc1OC` was 65.6% (active).
`O=C(Nc1nc2c(s1)CCCC2)c1nn(Cc2ccccc2)c(=O)c2ccccc12`: the inhibition was 0.4%.
Next, `c1ccc(OCc2nnc3sc(-c4cccs4)nn23)cc1`: 65.5% (active); `COC(=O)c1c(-c2ccc(C)cc2)csc1NC(=O)C1CC=CCC1C(=O)O` (stereo not given): 7.7%; `O=S1(=O)CC(O)C(NCc2ccco2)C1` (stereo not given): -0.2%.
Next, `CCN1/C(=C/c2cc[n+](C)cc2)C=Cc2cc(C)ccc21`: 46.3%; `COc1ccc(-c2cc(C(=O)Nc3sc4c(c3C#N)CCCC4)c3ccccc3n2)cc1`: 7.1%; `CC1(C#CC[N+]2(C)CCCCC2)CCC2C(O1)c1ccccc1OC2(C)C` (stereo not given): 105% (active).
The value for `Cc1nc2ccc(Nc3nc4cc(S(=O)(=O)N5CCOCC5)ccc4o3)cc2s1` was 64.5% (active).
As to `Cc1cc2n(n1)SC(Nc1cccc3ccccc13)N2` (stereo not given), the inhibition is 56.1% (active).
Next, `CCN(CC)c1ccc(/C=N/N=C(c2ccccc2)c2ccccc2)c(O)c1`: 0.4%; `Cc1sc(NC(=O)COc2ccccc2)c(C#N)c1C`: 58.3% (active); `CCC1=C/C(=C/c2sc3ccccc3[n+]2CC)CC(C)(C)C1`: -60.6%.
Next, `CCSc1nnc(N)s1`: -0.6%; `O=C(OCc1cc2ccccc2[nH]c1=O)C1CCCCC1`: -2.3%.
In the case of `CNC(=S)N(CCc1c(C)[nH]c2ccc(OC)cc12)Cc1cccnc1`, the inhibition is 16%.
Next, `O=C(O[C@@H]1OC2COC(=O)c3cc(O)c(O)c(O)c3-c3c(cc(O)c(O)c3O)C(=O)O[C@@H]([C@H]1O)[C@@H]2O)c1cc(O)c(O)c(O)c1`: 49.1%; `Cc1ccc(NC(=S)N(CCCN2CCC(C)CC2)Cc2ccco2)cc1C`: -3.2%; `CCCCN=C1C([N+](=O)[O-])=CC=C2C1=NC1(CCCCC1)N2O`: 31.3%.
The value for `CN(C)c1ccc(N=Cc2ccco2)cc1` was 44.6%; that for `Cc1ccc(NC(=O)C2CCN(S(=O)(=O)c3c(C)noc3/C=C/c3ccco3)CC2)nc1` was 9.1%.
Take `N#Cc1c(N2CCN(c3ccc(F)cc3)CC2)nc(N)c2c(N)nc3c(c12)CC(=O)N3C1CC1`: the inhibition was 56.9% (active).
As for `Oc1ccc(-c2csc(-c3ccccc3)n2)cc1O`, the inhibition is 62.6% (active).
With `CCn1c(SCC(=O)N/N=C/c2cc(OC)c(O)c(OC)c2)nc2ccccc21`, the inhibition was -0.1%.
Consider `O=C1/C(=C/c2cccc([N+](=O)[O-])c2)CCc2ccccc21`, for which the inhibition was 14.1%.
Turning to `CN(Cc1ccno1)Cc1cn(C)nc1-c1ccc(Oc2ccccc2)cc1`, the inhibition is 26.3%.
With `CCC(C)CCCCNC1=NCCS1` (stereo not given), the inhibition is -16.3%.
Next, `O=[N+]([O-])c1cc(Cl)c2cccnc2c1O`: 14.6%; `COc1cc(C(=S)N2CCN(c3cccc(Cl)c3)CC2)ccc1O`: 58.8% (active); `CC1CCN(Cc2c(O)ccc3c(=O)c(-c4nc5ccccc5s4)c(N)oc23)CC1`: 11.2%.
The value for `CCN1C(=O)S/C(=C/c2ccc(Sc3nc4ccccc4[nH]3)o2)C1=O` was 56.4% (active); that for `Cn1c(Cc2ccccc2)nnc1SCC(=O)Nc1cccc(S(=O)(=O)NC2=NCCCCC2)c1` was 5%; that for `COC(=O)c1ccc(Sc2ccc(Cl)cc2)c(N)c1` was 9.3%.
The value for `COc1ccccc1NS(=O)(=O)c1ccc2oc(SCc3ccc(C#N)cc3)nc2c1` was 23.3%; that for `Cc1cc(N2CCOCC2)nc2ccc(NC(=S)N3CCN(c4ccccc4)CC3)cc12` was 22.5%; that for `CC1=Nc2cccc3cccc(c23)N1C` was 25.2%.
Consider `COCCN(CCOC)S(=O)(=O)c1ccc(C(=O)Nc2nnc(COC)o2)cc1`, for which the inhibition was -8.8%.
As to `Cc1ccc(SCCC(=O)NCCSCc2ccco2)cc1`, the inhibition was 7.9%.
Next, `Cc1ncc(CO)c(/C=N/NC(=O)c2ccc(O)cc2)c1O`: 3.5%; `O=C(O)C1CCCCC1C(=O)NCc1ccc(F)cc1` (stereo not given): 13.1%.
Next, `C=CCn1c(SCc2c(F)cccc2Cl)nnc1-c1ccco1`: -6.5%; `CC(NS(=O)(=O)c1ccccc1)C(c1cccs1)N1CCN(C)CC1` (stereo not given): 1.7%.
The value for `Cc1noc(C)c1C(=O)OCC(=O)C12CC3CC(CC(C3)C1)C2` was 100% (active); that for `Cc1cccc(CN2CCN(CC(=O)NCc3cccs3)C2=O)c1` was -8.2%.
For `O=Cc1cn(CCC(=O)O)nc1-c1cccc(Br)c1`, the inhibition is -4.6%.
In the case of `C=CCn1c(SCC(=O)NC2CCS(=O)(=O)C2)nc2sc(CC)cc2c1=O` (stereo not given), the inhibition is -1.4%.
Next, `Fc1ccccc1Cn1c2[n+](c3ccc(C(F)(F)F)cc31)CCCCC2`: 10.3%; `CCOc1cccc(CNc2ccc(O)cc2)c1OCc1ccc(Cl)cc1Cl`: 40.3%.
